Measured values taken from PubChem BioAssay (NCI).
Values joined by “and” are separate entries in the source; they are usually repeats but may differ in a detail not shown here. Equal entries are not always repeated. The panel holds about 79,000 compounds, 15% with a hit somewhere; the sample as a whole holds those more often. A number with no mark means an inactive call. Cut-off read from the data, not from the text of the source: active = growth inhibition above about 70%; inactive = the rest. *1 amine or outer side, *2 acyl side, *3 side chain or, on linkers, in order; H or OH if unused. Where a SMILES comes first, the peptide text is derived from it. Bridges are numbered along the chain shown (N, C = ends). Roman numbers before positions name the chains, in order. [ ]: non-standard residue; d: D form. Actinocin(9to1) = Cc1c2oc3c(C)ccc(C(=O)[*:1])c3nc-2c(C(=O)[*:2])c(N)c1=O; NMeY = CN[CH](Cc1ccc(O)cc1)C(=O)O; Sar = CNCC(=O)O

Experiment: NCI Yeast Anticancer Drug Screen. Data for the cln2 rad14 strain (AID 165);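 note: 0% = growth equal to vehicle treated cultures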
Conditions: S. cerevisiae cln2 rad14 strain, at 50.0 µM, hits give high values
Procedure, shortened: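 Growth inhibition, relative to vehicle-treated controls, is the read-out. The test organism is a yeast strain with defined genetic alterations, cln2 rad14.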
For `O=C(OC(=C(c1ccccc1)c1ccccc1)c1ccccc1)c1ccccc1`, the growth inhibition was -9.6% and -22.2%.
For `Cc1ccc(N(O)C(C)(C)C)cc1`, the growth inhibition was -3.85% and -1.2%.
For `Cc1c2oc3c(C)ccc(C(=O)NC4C(=O)NC(C(C)C)C(=O)N5CCCC5C(=O)N(C)CC(=O)N(C)C(Cc5ccc(O)cc5)C(=O)OC4C)c3nc-2c(C(=O)NC2C(=O)NC(C(C)C)C(=O)N3CCCC3C(=O)N(C)CC(=O)N(C)C(Cc3ccc(O)cc3)C(=O)OC2C)c(N)c1=O` (stereo not given) (I: TVP[Sar][NMeY] / II: TVP[Sar][NMeY]; ester I:1-I:C, II:1-II:C; linker I:N-II:N via Actinocin(9to1); configuration not given here), the growth inhibition was 4.7% and 26.5%.
With `CC(O)C(O)C(O)C(O)CO` (stereo not given) the growth inhibition was 14.2% and -28.2%.
For `Cc1ccc2ccccc2[n+]1C`, the growth inhibition was -36.9% and 1.2%.
